Bioassay records from PubChem BioAssay.
FBW7 activator – FBW7 E3 ligase activators, primary screen, biochemical, AlphaScreen, human; normalized activity (activation), % at 26.1 µM; 650,000 tested, 0.13% active; F-box/WD repeat-containing protein 7 (Homo sapiens), Q969H0; AlphaScreen FBW7–phospho-cyclin E peptide binding, activator screen; in the data active = normalized activity above about 1.9%;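 note: purified mutant Fbw7 with reduced substrate affinity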
Target sequence (Q969H0 whole entry, looked up): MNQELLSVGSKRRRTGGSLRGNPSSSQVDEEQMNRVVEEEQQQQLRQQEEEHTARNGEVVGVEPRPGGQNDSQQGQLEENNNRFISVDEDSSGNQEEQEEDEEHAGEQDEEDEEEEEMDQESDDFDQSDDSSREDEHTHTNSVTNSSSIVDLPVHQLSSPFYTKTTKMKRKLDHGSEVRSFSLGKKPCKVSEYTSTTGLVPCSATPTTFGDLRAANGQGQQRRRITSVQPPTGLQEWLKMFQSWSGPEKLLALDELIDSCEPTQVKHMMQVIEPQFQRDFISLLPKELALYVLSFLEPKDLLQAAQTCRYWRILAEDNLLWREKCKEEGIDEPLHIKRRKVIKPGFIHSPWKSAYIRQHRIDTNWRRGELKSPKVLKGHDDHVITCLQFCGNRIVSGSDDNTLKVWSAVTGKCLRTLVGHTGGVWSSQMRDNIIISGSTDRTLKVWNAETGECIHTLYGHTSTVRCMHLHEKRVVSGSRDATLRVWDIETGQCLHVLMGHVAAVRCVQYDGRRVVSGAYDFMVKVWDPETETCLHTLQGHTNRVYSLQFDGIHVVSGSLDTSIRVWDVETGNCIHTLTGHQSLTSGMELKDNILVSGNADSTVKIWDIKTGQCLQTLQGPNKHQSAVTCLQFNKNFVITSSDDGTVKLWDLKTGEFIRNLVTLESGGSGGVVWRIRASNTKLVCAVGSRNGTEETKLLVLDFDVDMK
TEAD-YAP inh – TEAD-YAP interaction inhibition, primary screen, TEAD-YAP interaction inhibitor project, luminescence, HEK-TIYL cells; inhibition, % at 9.12 µM; TEAD-Gal4/YAP UAS-luciferase luminescence; 640,000 tested, 1.4% active; in the data active = inhibition above about 32%;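 note: 0% = median of test compound wells and 100% = reference inhibitor wells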
MITF inh – MITF inhibitors, primary screen, biochemical, AlphaScreen, human; AlphaScreen MITF homodimerization, bead proximity signal; inhibition, % at 2.6 µM; 650,000 tested, 0.91% active; AID 1259374, 2018; in the data active = inhibition above about 50%;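 note: 0% = vehicle wells with protein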
GPR151 activ – activators of human GPR151, primary screen, cell-based, PathHunter beta-arrestin, luminescence | activation, % at 11.2 µM | 650,000 tested, 1% active | PathHunter beta-arrestin GPR151 cells | AID 1508602, 2020; in the data active = activation above about 4.9%;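 note: 0% = median of compound wells and 100% = cells with positive control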
GPR151 confirm – GPR151 activators, triplicate retest, confirmation, cell-based, PathHunter beta-arrestin, luminescence; shares compounds with GPR151 activ; GPR151 PathHunter beta-arrestin cells, 90 min; % of EA-reagent control over plate median; activation, % at 11.2 µM; 6,700 tested, under 10 active; AID 1508609, 2020;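 active = mean percent activation across replicates above the confirmation screen cutoff of 4.91%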
GPR119 counter – GPR119 activators in beta-arrestin cells, counter-screen for GPR151 activator project, cell-based, PathHunter beta-arrestin, luminescence, triplicate. shares compounds with GPR151 activ. 90 min; 0 = compound-well median, 100 = enzyme-acceptor control. activation, % at 11.2 µM. 6,700 tested, 0.3% active. AID 1508611, 2020;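 active = mean percent activation in the counterscreen above 29.09%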;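 note: counterscreen on off-target GPR119 to flag nonselective hits from the GPR151 activator screen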
An asterisk follows results filed as active; x = no result shown. This is a sample that favours compounds with a hit; in the whole collection about 3.5% have one here.

SMILES	FBW7 activator	TEAD-YAP inh	MITF inh	GPR151 activ	GPR151 confirm	GPR119 counter
Cc1ccc(C(C)C)c(OCCCCn2ccnc2)c1	0.0	-1.3	20.1	0.8	x	x
COc1ccc(NC(=O)COc2ccc(C3C(C#N)=C(N)Oc4n[nH]c(C)c43)cc2)cc1 (stereo not given)	0.0	-6.6	9.5	10.0*	0.9	-7.7
CC1Cc2ccccc2N1C(=O)CSc1nnc(-c2ccccc2)n1C (stereo not given)	0.2	1.4	-15.3	-1.2	x	x
COc1ccccc1-n1cc(CN2CCN3C(=O)[C@H](CO)NC(=O)[C@H]3C2)cn1	0.1	7.2	16.0	0.0	x	x
COCCn1c(=NC(=O)Cc2ccccc2)sc2cc(OC)ccc21	0.1	2.1	-13.3	0.0	x	x
COc1ccccc1Nc1nc(-c2cccc(NC(C)=O)c2)cs1	0.0	-67.0	-1.9	2.0	x	x
O=C(O)CN(CC(=O)Nc1ccc2c(c1)OCCCO2)Cc1ccccc1	0.3	1.0	16.2	9.1*	0.1	4.3
COc1ccc(NC(=O)COc2ccccc2C)cc1OC	0.7	-14.4	-9.8	1.3	x	x
N#C/C(=C\c1ccc(-c2cccc(Cl)c2Cl)o1)c1ccc(Cl)cc1	-0.4	-0.7	-1.4	0.5	x	x
O=C(C[n+]1cccc(Br)c1)c1cccs1	1.1	-0.4	-13.1	7.8*	-0.9	-6.5
COc1cccc(NC(=O)CCc2c(C)nc3cc(-c4ccccc4OC)nn3c2C)c1	-0.1	-10.0	-16.4	8.2*	0.4	-6.9
Cc1ccc(OCCN(C)Cc2ccc(OCC(O)CN(C)C)cc2)cc1 (stereo not given)	0.0	13.2	8.6	9.9*	0.2	6.8
O=C(c1cc(Sc2ccc(F)cc2)nc2ccccc12)N1CCCCC1	0.2	6.0	6.7	0.5	x	x
Cc1nnc2n1CCN(C(=O)c1ccccc1N(C)C)CC2	-0.1	-6.3	-10.1	5.2*	0.9	4.4
Cc1c(NC(=S)NC(=O)c2oc3ccccc3c2C)cccc1-c1nc2ccccc2s1	-0.1	-9.4	-2.3	10.2*	0.9	17.8
Cc1ccc2[nH]c(=O)c(CN(CCO)C(=O)Nc3ccc(Cl)cc3)cc2c1	1.9	1.6	-1.8	1.2	x	x
CCOC(=O)c1c(/N=c2\oc3c(OC)cccc3cc2C(=O)Nc2cccc(C)c2)sc2c1CCCC2	0.1	-1.1	8.9	-1.1	x	x
CCCCC(=O)NC(c1cccs1)c1ccc2ccccc2c1O (stereo not given)	0.8	1.1	1.2	0.7	x	x
Cc1ccc2nc(-c3ccc(SCC(=O)O)nc3)[nH]c2c1	-0.2	-4.5	-10.4	-1.0	x	x
CC(C)NC(=O)c1ccc2c(=O)n(Cc3ccc(Cl)cc3)c(=S)[nH]c2c1	0.2	-4.8	8.1	6.1*	-0.3	1.7
O=c1oc2ccc(Br)cc2cc1-c1csc(-c2ccccc2)n1	-0.1	5.0	-13.0	5.2*	-1.1	-2.1
CCn1c(SCC(=O)Nc2ccc(C(N)=O)cc2)nnc1-c1ccco1	0.5	25.9	5.0	6.8*	0.3	13.0
CCN(CC)c1ccc(/C=N\NC(=O)c2ccc(O)cc2)c(O)c1	-0.1	-6.5	16.0	0.1	x	x
COc1ccc(/C(O)=C2/C(=O)C(=O)N(CCCn3ccnc3)C2c2ccc(Cl)c(Cl)c2)cc1 (stereo not given)	-0.1	-11.5	2.6	-1.8	x	x
CN(CC(=O)NC1CCCCCC1)S(=O)(=O)c1ccccc1	0.0	-13.7	7.3	8.6*	0.0	1.7
O=C(CSc1nc(-c2cccs2)nc2ccccc12)NC(=O)CN1CCCC1=O	-0.1	6.9	18.3	-0.8	x	x
COc1ccc(C(C)=O)cc1CN(C)C	-0.4	-7.9	5.2	6.6*	1.9	2.8
O=C(CCC(=O)Nc1ccccc1Cl)NNC(=O)c1ccccc1[N+](=O)[O-]	-0.2	-2.6	-0.1	7.5*	-0.2	-2.8
